From PubChem BioAssay come the findings set out here.

Experiment [1] can be described thus: small molecules captured by biotinylated probe aFSTL3 – biochemical, small-molecule microarray, fluorescence 635/667, stem cell growth factor project, primary screen (AID 1064).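 Note: measures binding of the biotinylated anti-FSTL3 antibody to printed compounds.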 Particulars: higher = more signal.
Experiment [2] in a line: binders from COS7 lysate, DM2A8 probe, primary screen, torsin A project, cell lysate, small-molecule microarray, fluorescence 635/667 (AID 1065). Particulars: higher = more signal, COS7 lysate expressing mutant human TOR1A.
Experiment [3] in a line: small molecules captured by biotinylated probe aFGF2 – biochemical, small-molecule microarray, fluorescence 635/667, stem cell growth factor project, primary screen (AID 1067).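 Note: measures binding of biotinylated aFGF2 protein to printed compounds on slides; z-score merges feature fluorescence and signal-to-noise across triplicate slides.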 To be noted: higher = more signal.
Experiment [4] can be described thus: small molecules captured by biotinylated probe aFGF10 – biochemical, small-molecule microarray, fluorescence 635/667, stem cell growth factor project, primary screen (AID 1071).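 Note: score merges 667 nm spot intensity and signal to noise from triplicate slides.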 Particulars: higher = more signal.
Experiment [5] deals with Neurogenic locus notch homolog protein 2 (Homo sapiens) (UniProt Q04721). The experiment in a line: small molecules binding Notch2 protein – biochemical, small-molecule microarray, 635 nm fluorescence, stem cell growth factors, primary screen (AID 1073). Particulars: higher = more signal.
Experiment [6] concerns the target Pro-neuregulin-1, membrane-bound isoform (Homo sapiens) (UniProt Q02297). The experiment in a line: small molecules binding neuregulin-1 protein – biochemical, small-molecule microarray, fluorescence 635/667, psychiatric disease protein project, primary screen (AID 1075).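 Note: score combines 667 nm spot fluorescence with signal to noise.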 Particulars: NRG1 binding, 635 nm fluorescence, higher = more signal.
The test system of experiment [7] is Neuregulin-1 EGF-like domain. Put plainly: small molecules binding NRG1 EGF domain – biochemical, small-molecule microarray, 635 nm fluorescence, primary screen (AID 1081).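 Note: binding of the protein to compounds printed on small-molecule microarray slides.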 To be noted: higher = more signal.
Experiment [8] can be described thus: FRG1 expression reporter modulators in myotubes – cell-based, C2C12 myotubes, firefly/Renilla luciferase, luminescence, FRG1 inhibition for FSHD, primary screen (AID 1084). To be noted: FRG1 promoter luciferase, higher = more signal, called active from +8 up or from −8 down.
Experiment [9] is described as follows: small molecules captured by biotinylated probe aFST – biochemical, small-molecule microarray, fluorescence 635/667, stem cell growth factor project, primary screen (AID 1086).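 Note: score merges 667 nm fluorescence with signal-to-noise of each printed compound spot.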 To be noted: higher = more signal.
Experiment [10] can be described thus: binders of probe aHhip on microarray, primary screen, stem cell growth factor project, biochemical, small-molecule microarray, fluorescence 635/667 (AID 1087).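 Note: score merges spot fluorescence at 667nm with spot signal to noise ratio.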 Particulars: higher = more signal.
Experiment [11] concerns PRMT1 (protein arginine N-methyltransferase 1). The experiment in a line: small molecules binding arginine methyltransferase PRMT1 – biochemical, small-molecule microarray, 635 nm fluorescence, primary screen (AID 1088).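 Note: binding of Prmt1 protein to compounds spotted on small-molecule microarray slides.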 To be noted: higher = more signal.
Experiment [12] in a line: growth effects on S. cerevisiae YJM789 – YJM789 clinical isolate, OD600, 24 h, basal, primary screen (AID 1089).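 Note: growth of clinical yeast isolate S. cerevisiae YJM 789 seeded 1000 cells per well; test concentration not given here.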 Particulars: higher = more signal, called active from +8 up or from −8 down.
Experiment [13] in a line: S. pombe growth modifiers, basal conditions – strain 972, OD600, 24 h, no modulator, primary screen (AID 1090).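 Note: basal condition with compound alone and no growth modifier present; test concentration not given here.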 Particulars: S. pombe 972 growth, higher = more signal, called active from +8 up or from −8 down.
The nature of experiment [14]: budding yeast growth modifiers under rapamycin – strain BY4716, OD600, 96 h, primary screen (AID 1091). Note: test concentration not given here. To be noted: S. cerevisiae BY4716 + rapamycin, higher = more signal, called active from +8 up or from −8 down.
The target of experiment [15] is Torsin-1A-interacting protein 2 (Homo sapiens) (UniProt Q8NFQ8). The experiment in a line: small molecules binding lysate-expressed LULL1 – cell lysate, human LULL1 lysate, 635/667 nm fluorescence, primary screen (AID 1092).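 Note: probe is lysate of COS7 cells overexpressing human LULL1; score merges per-feature 667 nm fluorescence with signal-to-noise.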 Particulars: small-molecule microarray, hLULL1 lysate binding, 635 nm fluorescence; higher = more signal.
A short description of experiment [16]: optical density change of DRC41 E. coli – strain DRC41, OD650, 24 h, E. coli filamentation project, primary screen (AID 1093).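 Note: MC1000 strain lacking acrAB efflux and sulA so SOS filamentation is blocked; test concentration not given here.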 Particulars: E. coli DRC41 growth, higher = more signal, called active from +8 up or from −8 down.
The nature of experiment [17]: probe aLefty2 binding to arrayed compounds – biochemical, biotinylated probe, 635/667 nm fluorescence, primary screen (AID 1094).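 Note: score merges spot fluorescence near 667 nm with spot signal-to-noise ratio.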 To be noted: small-molecule microarray, higher = more signal.
In experiment [18] the test system is Noggin (protein binding on small-molecule microarray). The experiment in a line: small molecules binding Noggin protein – biochemical, 635/667 nm fluorescence, primary screen (AID 1095).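 Note: score merges 667 nm feature fluorescence with signal to noise over triplicate slides.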 To be noted: 635 nm fluorescence, higher = more signal.
The target in experiment [19] is Neurogenic locus notch homolog protein 3 (Homo sapiens) (UniProt Q9UM47). Put plainly: small molecules binding NOTCH3 protein – biochemical, 635/667 nm fluorescence, primary screen (AID 1096). Particulars: small-molecule microarray, 635 nm fluorescence, higher = more signal.
A short description of experiment [20]: probe aEGFR binding to arrayed compounds – biochemical, biotinylated probe, 635/667 nm fluorescence, primary screen (AID 1097).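 Note: probe is a biotinylated anti-EGFR antibody binding compounds printed on slides; score combines fluorescence near 667 nm and signal to noise of each spot.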 To be noted: small-molecule microarray, higher = more signal.

The source made the active and inactive calls.

Pro-neuregulin-1, membrane-bound isoform (Homo sapiens), sequence (Q02297 whole entry, looked up, the tested form may be a part, canonical isoform): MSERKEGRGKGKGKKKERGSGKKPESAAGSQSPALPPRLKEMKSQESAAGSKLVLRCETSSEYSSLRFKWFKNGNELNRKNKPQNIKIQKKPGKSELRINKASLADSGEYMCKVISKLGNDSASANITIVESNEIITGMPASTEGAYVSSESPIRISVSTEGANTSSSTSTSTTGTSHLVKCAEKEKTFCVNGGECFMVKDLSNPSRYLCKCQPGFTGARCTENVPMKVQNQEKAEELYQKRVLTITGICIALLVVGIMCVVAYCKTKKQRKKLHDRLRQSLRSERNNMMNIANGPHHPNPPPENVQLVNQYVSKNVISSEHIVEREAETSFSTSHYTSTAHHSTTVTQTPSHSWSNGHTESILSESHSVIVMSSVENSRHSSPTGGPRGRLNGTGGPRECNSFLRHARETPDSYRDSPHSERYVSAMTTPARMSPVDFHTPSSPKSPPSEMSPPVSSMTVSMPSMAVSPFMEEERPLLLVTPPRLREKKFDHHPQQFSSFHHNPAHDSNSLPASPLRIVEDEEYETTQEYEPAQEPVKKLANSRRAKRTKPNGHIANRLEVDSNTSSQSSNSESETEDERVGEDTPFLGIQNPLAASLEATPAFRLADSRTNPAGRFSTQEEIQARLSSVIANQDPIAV
Neurogenic locus notch homolog protein 2 (Homo sapiens), sequence (Q04721 whole entry, looked up, canonical isoform): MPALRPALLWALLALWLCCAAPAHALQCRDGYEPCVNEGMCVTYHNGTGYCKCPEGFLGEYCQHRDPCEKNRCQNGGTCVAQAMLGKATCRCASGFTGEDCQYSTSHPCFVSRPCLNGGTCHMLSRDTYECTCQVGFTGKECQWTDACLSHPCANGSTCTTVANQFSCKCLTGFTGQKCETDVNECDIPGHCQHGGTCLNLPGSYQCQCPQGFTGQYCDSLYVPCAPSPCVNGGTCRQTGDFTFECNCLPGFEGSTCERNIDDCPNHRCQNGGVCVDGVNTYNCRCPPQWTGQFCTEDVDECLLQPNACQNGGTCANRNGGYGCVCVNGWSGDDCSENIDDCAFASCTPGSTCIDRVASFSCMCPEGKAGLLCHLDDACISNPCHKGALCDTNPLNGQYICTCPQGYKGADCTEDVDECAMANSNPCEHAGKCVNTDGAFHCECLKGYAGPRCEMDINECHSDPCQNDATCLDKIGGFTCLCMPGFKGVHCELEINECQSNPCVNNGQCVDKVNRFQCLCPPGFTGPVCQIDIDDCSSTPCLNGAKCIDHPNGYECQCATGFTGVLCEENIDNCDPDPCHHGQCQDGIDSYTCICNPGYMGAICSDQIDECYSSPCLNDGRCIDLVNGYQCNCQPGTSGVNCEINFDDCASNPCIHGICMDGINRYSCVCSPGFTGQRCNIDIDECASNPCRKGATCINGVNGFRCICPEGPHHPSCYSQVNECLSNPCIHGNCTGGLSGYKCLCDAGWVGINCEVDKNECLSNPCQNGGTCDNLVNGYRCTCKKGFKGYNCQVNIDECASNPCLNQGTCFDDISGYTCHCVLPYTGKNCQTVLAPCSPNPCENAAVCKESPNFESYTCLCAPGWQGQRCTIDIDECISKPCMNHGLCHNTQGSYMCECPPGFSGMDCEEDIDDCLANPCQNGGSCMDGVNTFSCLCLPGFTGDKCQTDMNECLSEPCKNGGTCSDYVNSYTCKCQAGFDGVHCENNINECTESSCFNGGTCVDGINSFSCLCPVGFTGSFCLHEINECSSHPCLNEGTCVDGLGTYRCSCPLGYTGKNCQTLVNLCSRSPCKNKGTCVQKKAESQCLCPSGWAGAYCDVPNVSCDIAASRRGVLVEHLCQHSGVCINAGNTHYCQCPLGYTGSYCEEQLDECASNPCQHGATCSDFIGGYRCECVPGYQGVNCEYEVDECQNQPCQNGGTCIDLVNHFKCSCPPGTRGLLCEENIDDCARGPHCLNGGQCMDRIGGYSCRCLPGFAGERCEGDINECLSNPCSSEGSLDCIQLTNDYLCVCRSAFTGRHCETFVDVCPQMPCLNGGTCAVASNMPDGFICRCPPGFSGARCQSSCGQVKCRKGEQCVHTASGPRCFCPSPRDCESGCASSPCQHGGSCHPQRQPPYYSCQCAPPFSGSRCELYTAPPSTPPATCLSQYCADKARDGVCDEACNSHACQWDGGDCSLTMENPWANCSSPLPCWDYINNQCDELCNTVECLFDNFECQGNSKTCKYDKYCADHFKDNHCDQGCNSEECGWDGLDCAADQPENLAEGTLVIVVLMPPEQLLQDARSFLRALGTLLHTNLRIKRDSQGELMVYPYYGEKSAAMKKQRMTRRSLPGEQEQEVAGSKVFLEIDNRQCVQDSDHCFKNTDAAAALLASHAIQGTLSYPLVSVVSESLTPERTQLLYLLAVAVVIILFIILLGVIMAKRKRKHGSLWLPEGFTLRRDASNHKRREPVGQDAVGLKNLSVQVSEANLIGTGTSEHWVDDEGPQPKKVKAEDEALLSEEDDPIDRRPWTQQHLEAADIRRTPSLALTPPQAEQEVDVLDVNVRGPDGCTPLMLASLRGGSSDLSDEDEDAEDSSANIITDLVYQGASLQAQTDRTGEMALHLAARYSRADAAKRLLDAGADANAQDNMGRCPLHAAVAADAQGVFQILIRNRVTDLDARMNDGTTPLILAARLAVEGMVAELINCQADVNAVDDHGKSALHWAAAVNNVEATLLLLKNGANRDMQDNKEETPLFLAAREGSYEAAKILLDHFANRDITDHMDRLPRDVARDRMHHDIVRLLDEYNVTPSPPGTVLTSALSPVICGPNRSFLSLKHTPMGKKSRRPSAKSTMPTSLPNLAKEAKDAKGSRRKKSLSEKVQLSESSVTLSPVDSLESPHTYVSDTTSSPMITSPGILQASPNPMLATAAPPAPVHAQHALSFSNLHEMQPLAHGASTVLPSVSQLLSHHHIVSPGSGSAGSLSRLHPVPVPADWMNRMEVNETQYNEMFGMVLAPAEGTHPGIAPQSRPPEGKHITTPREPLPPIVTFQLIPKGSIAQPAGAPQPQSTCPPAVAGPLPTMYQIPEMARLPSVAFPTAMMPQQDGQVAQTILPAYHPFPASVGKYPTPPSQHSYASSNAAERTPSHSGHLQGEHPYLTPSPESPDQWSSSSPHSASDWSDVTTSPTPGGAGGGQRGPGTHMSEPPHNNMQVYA
Torsin-1A-interacting protein 2 (Homo sapiens), sequence (Q8NFQ8 whole entry, looked up): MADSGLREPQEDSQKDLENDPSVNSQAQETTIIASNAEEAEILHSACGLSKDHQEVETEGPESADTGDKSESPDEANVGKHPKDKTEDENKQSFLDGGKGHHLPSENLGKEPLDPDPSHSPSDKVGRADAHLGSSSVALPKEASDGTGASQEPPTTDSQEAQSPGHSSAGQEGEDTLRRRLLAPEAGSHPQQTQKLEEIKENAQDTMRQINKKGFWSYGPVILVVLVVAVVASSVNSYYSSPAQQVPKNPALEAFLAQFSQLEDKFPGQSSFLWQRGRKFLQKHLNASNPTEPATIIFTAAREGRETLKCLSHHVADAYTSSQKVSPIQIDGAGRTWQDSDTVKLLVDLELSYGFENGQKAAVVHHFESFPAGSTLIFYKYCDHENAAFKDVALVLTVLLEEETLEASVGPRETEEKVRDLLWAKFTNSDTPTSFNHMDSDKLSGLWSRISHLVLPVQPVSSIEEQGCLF

For `CC(C)C[C@@H]1NC(=O)[C@@H]2C[C@H](C(=O)NCCCCCC[N+](C)(C)C)[C@H](c3cccc(OCCO)c3)N2C1=O`, the composite z-score in experiment [1] was 0.222; in experiment [2], 0.0263; in experiment [3], -0.145; in experiment [4] it was -0.289; in experiment [5], 0.114; in experiment [6], 1.06. Besides, the composite z-score in experiment [7] was 1.18; in experiment [9] it was -0.304; in experiment [10] it was -0.126; in experiment [11] it was 1.58; in [15], 3.23; in experiment [17], -0.135. For the same compound, the composite z-score in [18] is -0.143; in experiment [19], 0.766; in experiment [20], -0.0572. For the same compound, the z-score in experiment [8] was 2.84 (inactive); in [12], -0.632 (inactive); in [13], 0.806 (inactive); in experiment [14] it was 0.24 (inactive); in experiment [16] it was -0.209 (inactive).

With `COc1cc(C(O)C2C=CC3C(=O)N(Cc4ccccc4)C(=O)C3N2n2cnnc2)cc(OC)c1OC` (stereo not given), the composite z-score is -0.246 in [1]; 0.606 in [2]; 0.133 in experiment [3]; 0.537 in experiment [4]; 1.49 in experiment [5]; 0.332 in [6]. In addition, the composite z-score in experiment [7] is 1.14; in [9] it was 0.39; in [10], -0.0867; in experiment [11], 0.932; in [15], 1.36; in [17] it was 0.327. Besides, the values for the composite z-score in [18], in experiment [19] and in experiment [20] were -0.127, 0.626 and 0.298, respectively. The z-score in experiment [8] is -1.7 (inactive); in experiment [12], -1.3 (inactive); in experiment [13], -0.519 (inactive); in experiment [14], -1.22 (inactive); in [16], 0.582 (inactive).

Take `NC(=O)[C@H]1[C@@H]2C(=O)O[C@@H](c3ccccc3)[C@@H](c3ccccc3)N2[C@@H](c2ccc(O)cc2)[C@]12C(=O)Nc1ccc(C#CC3=CCCCC3)cc12`: the composite z-score in experiment [1] is 0.124; in [2] it was 0.813; in experiment [3], -0.0979; in [4], -0.105; in [5] it was -0.734; in [6] it was 1.22. For the same compound, the composite z-score was 1.25 in experiment [7]; 0.0569 in experiment [9]; -0.406 in experiment [10]; 1.45 in [11]; 2.83 in experiment [15]; -0.185 in [17]. Besides, the composite z-score in experiment [18] was 0.186; in experiment [19] it was 0.169; in experiment [20] it was -0.186. The z-score in experiment [8] was 1.23 (inactive); in [12], 1.42 (inactive); in experiment [13], 0.481 (inactive); in experiment [14], 2.1 (inactive); in [16], -1.32 (inactive).

Consider `CCOC(=O)C1=CC[C@@H](c2ccccc2)N(S(=O)(=O)c2ccc(C)cc2)[C@H]1C=Cc1ccccc1`, for which the composite z-score in experiment [1] is 0.162; in experiment [2], -0.0855; in experiment [3] it was -0.04; in experiment [4] it was 0.694; in experiment [5], 0.471; in experiment [6] it was 0.941. Also, the composite z-score in experiment [7] was 0.918; in experiment [9] it was 0.47; in [10], 0.0373; in experiment [11], 0.238; in experiment [15] it was 2.32; in experiment [17], -0.0146. Also, the composite z-score in experiment [18] is -0.452; in experiment [19], 0.258; in [20], -0.0828. The z-score in experiment [8] is -3.49 (inactive); in experiment [12] it was 0.403 (inactive); in experiment [13], 2.4 (inactive); in [14], 1.46 (inactive); in experiment [16] it was -0.812 (inactive).

Consider `C[C@@]12COC[C@]13C=C(Br)[C@H](C2)[C@@]1(CO1)C3=O`, for which the composite z-score in experiment [1] was 0.129; in [2], -1.21; in experiment [3], -0.04; in [4] it was -0.455; in experiment [5], -0.895; in experiment [6], -0.708. In addition, the composite z-score in [7] is -1.12; in experiment [9], -0.476; in experiment [10], -0.134; in experiment [11], -1.78; in experiment [15] it was -2.15; in experiment [17], -0.207. For the same compound, the composite z-score is -0.508 in [18], -0.233 in [19] and -0.178 in experiment [20]. In addition, the z-score is -0.293 (inactive) in experiment [8]; -0.0556 (inactive) in experiment [12]; -2.25 (inactive) in experiment [13]; -0.0407 (inactive) in experiment [14]; -0.768 (inactive) in experiment [16].
